Source: PubChem
This is a sample that favours compounds with a hit; in the whole collection about 9.2% have one here.
Rab9 promoter act = activators of Rab9 promoter; Huh7 Rab9 promoter-luciferase reporter, luminescence, 24 h; AID 485297; Potency, µM (top dose mostly 9.22 µM), actives largely listed as activators; 2.8% of 320,000 active; note: nearly all actives have a fitted effect of over 60% in size
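Cells were plated at 1500 per well in reduced-serum medium with 10% FBS and left 2 h. Compound in DMSO was then added for 24 h at 37 °C. Reporter signal was read by luminescence after 10 min with luciferase detection reagent.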
ELG1 repair inh = inhibitors of ELG1-dependent DNA repair in HEK293T cells; Potency, µM (top dose mostly 46.1 µM), actives largely listed as inhibitors; 2.3% of 330,000 active; HEK293T ELG1-luciferase reporter, luminescence, 16 h; DNA damage induced by 5-fluorouridine; note: nearly all actives have a fitted effect of over 55% in size
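Overnight (16 hr) co-exposure of 2,000 cells/well to 5-fluorouridine and compound at 37 °C preceded detection. Luciferase was quantified via ONE-Glo luminescence; loss of signal denotes inhibition.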
FLuc modulator = firefly luciferase modulation, counter-screen for miR-21 project | P08659 | purified FLuc, Km substrates, luminescence inhibition | Potency, µM (series often up to 57.5 µM), actives largely listed as inhibitors | 6.9% of 360,000 active | AID 588342; note: nearly all actives have a fitted effect of over 55% in size
Target sequence (P08659 whole entry, looked up): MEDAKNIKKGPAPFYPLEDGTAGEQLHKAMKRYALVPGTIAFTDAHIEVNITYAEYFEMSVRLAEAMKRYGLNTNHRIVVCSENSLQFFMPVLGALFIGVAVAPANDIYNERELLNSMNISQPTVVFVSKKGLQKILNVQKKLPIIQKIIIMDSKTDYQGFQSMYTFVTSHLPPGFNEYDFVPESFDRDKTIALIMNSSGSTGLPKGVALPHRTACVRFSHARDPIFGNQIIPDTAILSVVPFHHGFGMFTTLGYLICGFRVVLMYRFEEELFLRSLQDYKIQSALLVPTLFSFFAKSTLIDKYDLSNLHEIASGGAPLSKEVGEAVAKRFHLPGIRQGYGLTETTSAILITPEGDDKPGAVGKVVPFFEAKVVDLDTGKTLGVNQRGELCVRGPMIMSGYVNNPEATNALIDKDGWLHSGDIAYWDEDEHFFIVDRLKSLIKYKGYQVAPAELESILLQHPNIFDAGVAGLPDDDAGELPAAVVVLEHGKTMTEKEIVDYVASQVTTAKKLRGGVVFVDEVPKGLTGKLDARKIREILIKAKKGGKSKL
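Purified P. pyralis luciferase, 10 nM final, with Km-level 10 uM D-luciferin and 10 uM ATP in 50 mM Tris acetate pH 7.5, 10 mM Mg acetate, 0.01% Tween-20, 0.05% BSA; 6-point qHTS titration about 60 µM downward; luminescence read.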
SMN2 splice up = SMN2 splice variant enhancement | HEK293 SMN2-luciferase splicing reporter, luminescence, 30-36 h | 2.8% of 210,000 active | Potency, µM (series often up to 46.1 µM), usual class: activators; note: nearly all actives have a fitted effect of over 55% in size
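HEK293 cells carry an SMN2 […]–luciferase reporter in which exon 7 inclusion puts luciferase in frame. Cells were plated 10-12 h before compound addition, then incubated 30-36 h at 37C. ONE-Glo luminescence was read; sodium butyrate at 4.5 mM final served as control.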
ELG1 genotoxic = inducers of genotoxicity in HEK293T ELG1-luciferase cells; HEK293T ELG1-luciferase reporter, luminescence, 16 h; Potency, µM (top dose mostly 46 µM), usual class: activators; 1.3% of 330,000 active; note: nearly all actives have a fitted effect of over 60% in size
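Reporter readout depends on ELG1 protein level, which increases with genetic stress. After 16 hr compound exposure at 37 °C, luciferase activity was quantified using ONE-Glo.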
NPC1 promoter act = activators of NPC1 promoter; 2.4% of 320,000 active; Potency, µM (doses to about 9.22 µM), hits mostly activators; Huh7 NPC1 promoter luciferase reporter, 24 h; AID 485313; note: nearly all actives have a fitted effect of over 60% in size
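In 1536-well qHTS, Huh7 cells harboring an NPC1 promoter–luciferase construct received compound for 24 h; activation was quantified by luminescence following luciferase reagent addition.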
A number is an active result; – = inactive; ? = inconclusive; · = no result given; ! = a repeat was not active. Calls come from the whole dose curve; as a rule, active = well fitted curve in the direction sought with a large enough effect; inconclusive = small, poorly fitted or top-dose-only effect, or another doubt; inactive = no such curve, though single readings can be large; an effect the other way counts as inactive or inconclusive.

SMILES	Rab9 promoter act	ELG1 repair inh	FLuc modulator	SMN2 splice up	ELG1 genotoxic	NPC1 promoter act
Cc1ccccc1Nc1nnc(-c2ccc(C(=O)NCCO)cc2)c2ccccc12	–	–	–	·	–	–
N#C/C(C(=O)NCc1ccccc1)=C1/SC(Cc2ccc(Cl)cc2)C(=O)N1c1ccccc1 (stereo not given)	–	–	–	–	–	–
O=S(=O)(c1cccc(-c2csc(-c3ccccc3)n2)c1)N1CCOCC1	–	–	–	–	–	–
CC1CCCCC1NC(=O)c1ccc(S(=O)(=O)NCC2CCCO2)cc1 (stereo not given)	–	–	–	–	–	–
O=C(Nc1sc2c(c1C(=O)O)CCC2)C(=O)N1CCOCC1	–	–	–	·	–	–
CCc1ccccc1NC(=O)c1cc(S(=O)(=O)N2CCc3ccccc32)ccc1F	·	·	–	·	·	·
CSc1nnc(CCCCCCCCc2nnc(SC)o2)o1	–	?	–	·	–	–
CC(=O)N1c2ccc(S(=O)(=O)N(C)CC(=O)Nc3ccccc3C)cc2CC1C (stereo not given)	–	16.4µM	–	·	–	–
Cc1ccc(-c2cc(C(F)F)n3ncc(C(=O)N4CCN(c5ccccn5)CC4)c3n2)cc1	–	3.7µM	–	–	–	–
CCc1nnc(NC(=O)CSc2nc(C)c3c(c2C#N)CCCC3)s1	?	?	8.49µM	·	–	?
O=C(NC(=S)Nc1ccccc1N1CCCC1)c1ccc(-c2cccc([N+](=O)[O-])c2)o1	–	15µM	–	–	–	–
CC(C)c1cc(C(=O)Nc2ccc3c(c2)OCO3)no1	1.6µM	?	3.4µM	7.1µM	2.1µM	2.8µM
COc1ccc(/C=C/C(=O)Nc2cc(S(=O)(=O)N3CCOCC3)ccc2N2CCCC2)cc1OC	–	–	–	–	–	–
COC(=O)CSc1nc2ccc(C)cc2[nH]1	–	–	?	–	–	–
Cc1ccc(C)c(N2CCN(C(=O)c3ccc(CS(=O)Cc4ccc(Cl)cc4)o3)CC2)c1 (stereo not given)	–	14.6µM	–	·	–	–
CC(C)(C)c1ccc(OCC(=O)Nc2ccncc2)c(Br)c1	–	–	21µM	·	–	–
CCC(=O)Nc1cccc(NC(=S)NC(=O)c2ccc(C)cc2)c1	1.6µM	?	6.7µM	10µM	?	2µM
CN(C)S(=O)(=O)c1cccc(C(=O)NCCc2ccccc2)c1	1.4µM	?	7.6µM	11µM	–	0.79µM
Cc1onc(-c2c(Cl)cccc2Cl)c1COC(=O)c1ccc(Cl)cc1[N+](=O)[O-]	–	?	–	·	–	–
O=C(Nc1nc2cc3c(cc2s1)OCCO3)c1cccc(N2C(=O)CCC2=O)c1	?	?	0.76µM	·	–	?
Brc1ccccc1OCCCCn1cnc2ccccc21	–	?	11µM	–	?	–
COCCOC(=O)c1[nH]c2c(c1C)C(=O)CC(c1cc(OC)c(OC)c(OC)c1)C2 (stereo not given)	–	8.2µM	–	·	–	–
Cc1ccccc1-c1nnc(-c2ccc(Cl)cc2)o1	4µM	?	6.7µM	·	16µM	?
CCn1c2ccccc2c2nnc(SCc3ccccc3)nc21	–	–	?	–	–	–
CC(C)(C)c1ccc(C(=O)/C(C#N)=C/c2cccs2)cc1	–	?	1.2µM	·	–	–
SMILES	Rab9 promoter act	ELG1 repair inh	FLuc modulator	SMN2 splice up	ELG1 genotoxic	NPC1 promoter act
Oc1ccc(-c2csc(-c3cccnc3)n2)cc1O	–	?	16.9µM	·	?	–
O=C(C1CCCN(S(=O)(=O)c2ccc(F)cc2)C1)N(Cc1cccs1)C1CC1 (stereo not given)	–	12µM	–	–	–	–
CCc1ccc(NC(=O)Cn2nc(C(=O)O)c3ccccc3c2=O)cc1	–	–	–	·	–	–
COc1ccc(Cc2nc3ccc(C(=O)NCC(C)(C)OC)cc3o2)cc1	3.55µM	?	19µM	·	?	3.55µM
COc1ccccc1CNC(=O)COc1ccccc1C(=O)c1cnn(-c2ccccc2)c1	–	?	9.5µM	·	–	–
CCCc1cc(=O)n2c(nc3ccccc32)[nH]1	?	?	17µM	?	?	–
CCc1ccc(-c2cc(C(=O)NCc3ccccn3)c3ccccc3n2)cc1	–	?	0.85µM	–	–	–
O=C(CCCn1c(=O)c2cccn2c2ccccc21)NCCc1ccc(Cl)cc1	·	·	3.79µM	·	·	·
Cc1ccc(NC(=O)c2ccc3c(c2)OCO3)cc1Cl	0.79µM	?	2.7µM	·	?	0.56µM
Clc1ccc(/C=N\Nc2ccccc2)cc1	–	–	17µM	·	?	–
Oc1c(Cl)cc(CN2CCOCC2)c2cccnc12	–	?	·	·	–	–
N/C(=N\OC(=O)c1ccc(Br)o1)c1cccnc1	?	?	?	·	–	–
COc1ccc(-c2noc(CCC(=O)NC3CCCCCC3)n2)cc1	–	–	?	·	–	–
O=C(O)/C=C/c1ccc2ccccc2n1	–	–	–	–	–	–
COc1ccccc1NC(=O)CSc1nnc2c3ccccc3n(C(C)C)c2n1	·	·	–	?	·	·
Cc1[nH]c2ccccc2c1/C=N/NC(=O)c1cccs1	–	?	26.9µM	?	?	–
CC1Oc2ccccc2C=C1/C=N/NC(=O)[C@@H](C)NC(=O)OC(C)(C)C (stereo not given in full)	–	–	–	·	–	–
COc1ccc(N(C(=O)c2snc(C(N)=O)c2N)C(C(=O)NC2CCCC2)c2cccs2)c(OC)c1 (stereo not given)	–	–	–	·	–	–
Cc1cc(NCc2ccccn2)ccc1Br	?	?	15.1µM	–	–	?
CCCSCCCNC(=O)c1ccc(Cn2c(=O)c3cccn3c3cccnc32)cc1	·	·	–	·	·	·
CN(C(=O)COc1ccccc1C(=O)NCCOc1ccccc1)c1ccccc1	–	10µM	?	–	–	–
CCc1cccc(CC)c1NC(=O)CCS(=O)(=O)c1ccc(Br)s1	·	·	–	–	·	·
CCOc1ccc(-c2cc(N3C(=O)Nc4ccccc4N3O)on2)cc1	–	?	2.4µM	–	–	–
Cc1occc1C(=O)NNC(=O)c1ccc(S(=O)(=O)N(C)C)cc1	–	–	–	·	–	–
COCCN(C(=O)c1cc(OC)c(OC)c(OC)c1)c1c(N)n(Cc2ccccc2)c(=O)[nH]c1=O	–	–	–	·	–	–
COc1cccc(CNC(=O)c2cc3c(C)nc4ccccc4c3o2)c1	–	?	–	–	–	–
O=C(Nc1cccc(C(=O)O)c1)Nc1cccc2ccccc12	3.55µM	?	2.13µM	·	–	2µM
Cc1ccc2c(COC(=O)c3ccc(C)c(C)c3)cc(=O)oc2c1	?	?	–	·	–	–
COC(=O)C1C(=O)c2c([nH]c(C(=O)OC3CCCCCC3)c2C)CC1C (stereo not given)	?	?	?	?	18µM	?
